Results published in PubChem BioAssay.
“And” between values parts separate entries of the source, which are not always exact repeats. Identical values can stand only once. Results filed as inconclusive are left out. The source made the active and inactive calls.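 Rule for the calls, unless noted: active = normalized viability below 100% at a tested concentration; inactive = the rest.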

Key:
[1] = viability loss in pontine glioma line – cell-based, SU-DIPG-XVII, MIPE5.0, CellTiter-Glo, qHTS, dose response (AID 1347060; cut-off not given, nearly all actives have AC50 up to about 26 µM;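 for AC50: cells exposed to compound for 48 hours before viability readout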); conditions: CellTiter-Glo ATP luminescence
[2] = viability loss in pontine glioma line – cell-based, SU-DIPG-IV, MIPE4.0, CellTiter-Glo, qHTS, dose response (AID 1347063; cut-off not given, nearly all actives have AC50 up to about 30 µM;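 note: compound exposure lasted 48 hours before the viability readout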); conditions: CellTiter-Glo ATP luminescence
[3] = viability loss in pontine glioma line – cell-based, SU-DIPG-XIII, MIPE5.0, CellTiter-Glo, qHTS, dose response (AID 1347064; cut-off not given, nearly all actives have AC50 up to about 23 µM;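 for AC50: cells exposed to compound for 48 hours before the viability read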); conditions: CellTiter-Glo ATP luminescence
[4] = viability loss in pontine glioma line – cell-based, SU-DIPG-XXV, MIPE5.0, CellTiter-Glo, qHTS, dose response (AID 1347065; cut-off not given, nearly all actives have AC50 up to about 26 µM;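 note: cells exposed to compound for 48 hours before ATP readout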); conditions: CellTiter-Glo ATP luminescence
[5] = JHH-DIPG-1 glioma cell viability, MIPE5.0 library, CellTiter-Glo luminescence, qHTS (AID 1347067; cut-off not given, nearly all actives have AC50 up to about 26 µM;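 note: cells exposed to compound for 48 hours before readout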); conditions: JHH-DIPG-1 glioma viability, CellTiter-Glo ATP luminescence
[6] = growth inhibition of DIPG cells – cell-based, MIPE5.0 library, qHTS (AID 1347068; cut-off not given, nearly all actives have IC50 up to about 30 µM;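 for IC50: cells exposed to compound for 48 hours before viability readout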); conditions: SU-DIPG-XXV viability
[7] = viability loss with induced miR-34 in A549 – imaging, A549 dox-inducible miR-34, nuclei and caspase counts, primary screen (AID 1347080;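 active = compounds whose cell count with miR-34 switched on is under 0.7 times the count with it off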); conditions: A549 miR-34 inducible, Hoechst nuclei count, 48 h
[8] = compounds altering HSF1 focus formation in cells – imaging, Selleck Cancer Library (AID 1347162; in the data active = plate-normalised HSF1 focus index below about 0.46); conditions: human cells, HSF1 nuclear foci imaging, at 10 µM; SSMD: measured here: HSF1 foci SSMD mean; cell count: measured here: cell number; plate-normalised HSF1 focus index: stronger effect = lower value
[9] = MELAS cybrid and Rieske KO viability enhancers – cell-based, MELAS cybrids, Rieske KO mouse fibroblasts, CellTiter-Glo, primary screen (AID 1508586;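 active = mean z-score across replicates of 1.96 or higher in either the MELAS or the Rieske mutant cell line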;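 note: z relative to plate mean and SD of compound and empty wells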); conditions: low glucose
[10] = drug combination growth inhibition, ovarian cancer – cell-based, oncology-focused library, rucaparib conditional, profiling panel (AID 1508598); conditions: patient-derived ovarian cancer cells, CellTiter-Glo viability, 144 h, stronger effect = lower value
[11] = growth inhibition of DIPG cells – cell-based, MIPE4.0 library, CellTiter-Glo luminescence, qHTS (AID 1347066; cut-off not given, nearly all actives have AC50 up to about 30 µM;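 note: cells exposed to compound for 48 hours before readout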); conditions: SU-DIPG-VI viability, CellTiter-Glo ATP luminescence
[12] = P. berghei load reduction in hepatocytes – cell-based, HepG2, luciferase luminescence, HepG2 viability, primary screen (AID 624349; in the data active = parasite load remaining mostly below about 12%, no sharp cut-off; inactive = mostly above about 10%;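 note: 100% = mean of DMSO negative control wells on the same plate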); conditions: P. berghei liver stage in HepG2, luciferase luminescence, concentration not given here; parasite load remaining: stronger effect = lower value; viability: measured here: HepG2 viability without parasites
[13] = stronger effect = lower value, cell number ratio, induced over uninduced
[14] = measured here: relative caspase fold change +Dox/-Dox
[15] = measured here: total cells with miR-34 induction, stronger effect = lower value
[16] = measured here: total cells without miR-34 induction
[17] = MELAS cybrid survival, CellTiter-Glo 48 h, stronger effect = higher value
[18] = Rieske KO mouse fibroblast survival, CellTiter-Glo 72 h
[19] = at 0.000305 µM, OCI-C5x cells, with rucaparib 10 µM, 100% = cells with rucaparib alone
[20] = at 0.000305 µM, OCI-C5x cells, without rucaparib
[21] = at 0.000305 µM, OCI-P5x cells, with rucaparib 20 µM, 100% = cells with rucaparib alone
[22] = at 0.000305 µM, OCI-P5x cells, without rucaparib
[23] = at 0.00122 µM, OCI-C5x cells, with rucaparib 10 µM, 100% = cells with rucaparib alone
[24] = at 0.00122 µM, OCI-C5x cells, without rucaparib
[25] = at 0.00122 µM, OCI-P5x cells, with rucaparib 20 µM, 100% = cells with rucaparib alone
[26] = at 0.00122 µM, OCI-P5x cells, without rucaparib
[27] = at 0.00488 µM, OCI-C5x cells, with rucaparib 10 µM, 100% = cells with rucaparib alone
[28] = at 0.00488 µM, OCI-C5x cells, without rucaparib
[29] = at 0.00488 µM, OCI-P5x cells, with rucaparib 20 µM, 100% = cells with rucaparib alone
[30] = at 0.00488 µM, OCI-P5x cells, without rucaparib
[31] = at 0.0195 µM, OCI-C5x cells, with rucaparib 10 µM, 100% = cells with rucaparib alone
[32] = at 0.0195 µM, OCI-C5x cells, without rucaparib
[33] = at 0.0195 µM, OCI-P5x cells, with rucaparib 20 µM, 100% = cells with rucaparib alone
[34] = at 0.0195 µM, OCI-P5x cells, without rucaparib
[35] = at 0.0781 µM, OCI-C5x cells, with rucaparib 10 µM, 100% = cells with rucaparib alone
[36] = at 0.0781 µM, OCI-C5x cells, without rucaparib
[37] = at 0.0781 µM, OCI-P5x cells, with rucaparib 20 µM, 100% = cells with rucaparib alone
[38] = at 0.0781 µM, OCI-P5x cells, without rucaparib
[39] = at 0.313 µM, OCI-C5x cells, with rucaparib 10 µM, 100% = cells with rucaparib alone
[40] = at 0.313 µM, OCI-C5x cells, without rucaparib
[41] = at 0.313 µM, OCI-P5x cells, with rucaparib 20 µM, 100% = cells with rucaparib alone
[42] = at 0.313 µM, OCI-P5x cells, without rucaparib
[43] = at 1.25 µM, OCI-C5x cells, with rucaparib 10 µM, 100% = cells with rucaparib alone
[44] = at 1.25 µM, OCI-C5x cells, without rucaparib
[45] = at 1.25 µM, OCI-P5x cells, with rucaparib 20 µM, 100% = cells with rucaparib alone
[46] = at 1.25 µM, OCI-P5x cells, without rucaparib
[47] = at 5 µM, OCI-C5x cells, with rucaparib 10 µM, 100% = cells with rucaparib alone
[48] = at 5 µM, OCI-C5x cells, without rucaparib
[49] = at 5 µM, OCI-P5x cells, with rucaparib 20 µM, 100% = cells with rucaparib alone
[50] = at 5 µM, OCI-P5x cells, without rucaparib

N#CCNC(=O)c1ccc(-c2ccnc(Nc3ccc(N4CCOCC4)cc3)n2)cc1
1150: cell count [7, 15]
0.89: fold change [7, 14]
active: AC50 [1] 16.6 µM | AC50 [2] 20.9 µM | AC50 [3] 13.2 µM | AC50 [4] 16.6 µM | AC50 [5] 13.2 µM | IC50 [6] 18.6 µM | z-score [9, 17] 5.22 | viability [10, 30] 96.8% | viability [10, 34] 93.3% | viability [10, 37] 96.9% | viability [10, 38] 92.3% | viability [10, 41] 90.7% | viability [10, 42] 66.2% | viability [10, 45] 84.2% | viability [10, 46] 84.9% | viability [10, 47] 78.5% | viability [10, 49] 46.8% | viability [10, 50] 49%
inactive: fold change [7, 13] 0.941 | plate-normalised HSF1 focus index [8] 0.876 | viability [10, 19] 109% | viability [10, 20] 113% | viability [10, 21] 105% | viability [10, 22] 104% | viability [10, 23] 103% | viability [10, 24] 108% | viability [10, 25] 105% | viability [10, 26] 103% | viability [10, 27] 110% | viability [10, 28] 117% | viability [10, 29] 106% | viability [10, 31] 109% | viability [10, 32] 104% | viability [10, 33] 103% | viability [10, 35] 122% | viability [10, 36] 116% | viability [10, 39] 108% | viability [10, 40] 105% | viability [10, 43] 120% | viability [10, 44] 101% | viability [10, 48] 109%
7330: cell count [8]
-3.51: SSMD [8]
-1.38: z-score [9, 18]
1230: cell count [7, 16]

COc1ccc(-c2ccc3c(N4CCOC[C@@H]4C)nc(N4CCOC[C@@H]4C)nc3n2)cc1CO
7120: cell count [8]
active: AC50 [1] 0.209 µM | AC50 [2] 0.00935 µM | AC50 [3] 0.661 µM | AC50 [4] 0.105 µM | AC50 [5] 0.059 µM | viability [10, 21] 87.2% | viability [10, 22] 93% | viability [10, 25] 94.9% | viability [10, 26] 92.8% | viability [10, 29] 90.3% | viability [10, 30] 91% | viability [10, 33] 72.9% | viability [10, 34] 62.8% | viability [10, 35] 71.2% | viability [10, 36] 55.7% | viability [10, 37] 43.6% | viability [10, 38] 24.2% | viability [10, 39] 47.2% | viability [10, 40] 48.1% | viability [10, 41] 34.3% | viability [10, 42] 17% | viability [10, 43] 54.1% | viability [10, 44] 47.3% | viability [10, 45] 30.6% | viability [10, 46] 22.6% | viability [10, 47] 48% | viability [10, 48] 47.3% | viability [10, 49] 26.9% | viability [10, 50] 20.8%
-0.138: SSMD [8]
inactive: plate-normalised HSF1 focus index [8] 0.995 | viability [10, 19] 112% | viability [10, 20] 106% | viability [10, 23] 122% | viability [10, 24] 105% | viability [10, 27] 124% | viability [10, 28] 119% | viability [10, 31] 116% | viability [10, 32] 106%

CCOc1cc2ncc(C#N)c(Nc3ccc(OCc4ccccn4)c(Cl)c3)c2cc1NC(=O)/C=C/CN(C)C
-1.15: SSMD [8]
inactive: outcome [11] | plate-normalised HSF1 focus index [8] 0.928
7340: cell count [8]
active: AC50 [1] 14.8 µM | AC50 [2] 0.148 µM | AC50 [3] 5.9 µM | AC50 [4] 0.934 µM | AC50 [5] 5.25 µM

NCc1c[nH]c(=S)n1[C@H]1CCc2c(F)cc(F)cc2C1
inactive: outcome [1] | outcome [3] | outcome [4] | outcome [5] | outcome [6]
active: AC50 [2] 9.35 µM

N#Cc1c(NC(=O)c2cccc3ccccc23)sc2c1CCCC2
1290: cell count [7, 16]
0.427: fold change [7, 14]
0.237 and -1.54: z-score [9, 18]
98%: viability [12]
inactive: parasite load remaining [12] 47.8% | outcome [11] | fold change [7, 13] 1.02 | z-score [9, 17] -0.44 and 1.09 | viability [10, 19] 117% | viability [10, 20] 105% | viability [10, 22] 102% | viability [10, 23] 129% | viability [10, 24] 120% | viability [10, 26] 109% | viability [10, 27] 113% | viability [10, 28] 109% | viability [10, 29] 102% | viability [10, 31] 108% | viability [10, 32] 116% | viability [10, 34] 103% | viability [10, 35] 118% | viability [10, 36] 109% | viability [10, 38] 102% | viability [10, 39] 119% | viability [10, 40] 110% | viability [10, 41] 105% | viability [10, 42] 100% | viability [10, 44] 106%
active: AC50 [1] 0.372 µM | AC50 [2] 0.418 µM | AC50 [3] 1.32 µM | AC50 [4] 0.833 µM | AC50 [5] 0.263 µM | IC50 [6] 0.235 µM | viability [10, 21] 96% | viability [10, 25] 95.3% | viability [10, 30] 97.3% | viability [10, 33] 98.6% | viability [10, 37] 97.5% | viability [10, 43] 72.9% | viability [10, 45] 65.1% | viability [10, 46] 34.2% | viability [10, 47] 49.6% | viability [10, 48] 64.5% | viability [10, 49] 58.3% | viability [10, 50] 18.2%
1320: cell count [7, 15]

COc1cc(C)c(Sc2cnc(NC(=O)c3ccc(CNC(C)C(C)C)cc3)s2)cc1C(=O)N1CCN(C(C)=O)CC1 (configuration not stated)
active: AC50 [1] 14.8 µM | AC50 [2] 18.7 µM | AC50 [3] 8.33 µM | AC50 [4] 10.5 µM | AC50 [11] 14.8 µM | AC50 [5] 16.6 µM | IC50 [6] 14.8 µM

O[C@@H](COc1cccc2ncccc12)CN1CCN(C2c3ccccc3[C@@H]3[C@H](c4ccccc42)C3(F)F)CC1 (some centres not stated)
active: AC50 [1] 20.9 µM | AC50 [2] 16.6 µM | AC50 [3] 23.5 µM | AC50 [4] 13.2 µM | AC50 [5] 23.5 µM | IC50 [6] 18.6 µM

C[C@H]1[C@H](O)O[C@@H]2O[C@@]3(C)CC[C@H]4[C@H](C)CC[C@@H]1[C@@]24OO3
active: AC50 [1] 2.95 µM | AC50 [2] 2.96 µM | AC50 [3] 4.68 µM | AC50 [4] 7.42 µM
inactive: outcome [11]
